# Inconclusive results are not listed. Values without a mark were called inactive. Calls of active or inactive are those of the source. Calls follow the shape of the dose curve; as a rule, active = well fitted activation curve with a large enough effect in the main read-out, with a control signal flat (not every such curve was filed as active); inconclusive = small, poorly fitted or top-dose-only effect, or effect the other way, or a change in a side signal; inactive = flat fitted curve, though single readings scatter.
# Target: 3',5'-cyclic-AMP phosphodiesterase 4B (Homo sapiens) (UniProt Q07343)
# Assay: qHTS Assay for Inhibitors of PDE-IV (AID 607); also: % of control where 0% means no effect
# Settings: HEK293 ACTOne CNG channel cells, membrane potential fluorescence; series mostly up to 22.9 µM; activation (PDE inhibition): at the top concentration
# From the text: NIH Chemical Genomics Center [NCGC]
# NIH Molecular Libraries Screening Centers Network [MLSCN]
# The cyclic nucleotide phosphodiesterases (PDEs) are proteins that catalyze hydrolysis of 3', 5'-cyclic nucleotides, such as cyclic adenosine monophosphate (cAMP) and cyclic guanosine monophosphate (cGMP), to their corresponding 5'-nucleotide monophosphates. These enzymes play an important role in controlling cellular concentrations of cyclic nucleotides and have a central role in a variety of intracellular signaling events. cAMP PDEs are emerging as a promising class of drug targets in asthma and cardiovascular disease therapeutic areas.
# There are no commercially available cell-based screening assays for PDE inhibitors: currently biochemical assays are done using pure substrates (cAMP or cGMP) and purified recombinant PDE enzymes. As with other biochemical screens on intracellular targets, false positives and false negatives may result from issues involving cell membrane permeability, cellular metabolism, and the like.
# Here we report the development of a cell-based screening assay for cAMP phosphodiesterase (PDE) inhibitors. The assay is based on the BD ACTOne# technology (BD Biosciences) which utilizes a modified cyclic nucleotide-gated channel (CNG) to monitor intracellular cAMP changes in live cells. The CNG channel is localized on the plasma membrane, and opens when the intracellular cAMP level increases, resulting in ion flux and cell membrane depolarization. The influx of cations through the CNG channel can be quantified using membrane potential (MP) dyes. We modified the BD ACTOne technology to allow the detection of PDE inhibitors, and performed an inhibitor screen for PDE-IV, which is expressed endogenously in HEK293 cells. We optimized this assay in homogeneous 1536-well plate assay format for high throughput screening.
# NCGC Assay Protocol Summary:
# The medium contained 10% FBS (Invitrogen), 2 mM L-glutamine, and 250 ug/ml G418 (Cellgro) and 1 ug/ml puromycin (Clontech). ACTOneTM parental cells (BD Biosciences) were maintained in the same medium without puromycin.
# The activity of the CNG channel was measured by BD ACTOneTM membrane potential dye kit (BD Biosciences). Forskolin, a positive control for cAMP activation and RO 20-1724, a PDE inhibitor, were both purchased from Sigma and solublized in DMSO.
# Sequence,Parameter,Value,Description
# 1,Reagent,3 uL,1000 cells/well 1536 TC treated Black plate
# 3,Compound,0.5 uL,Kalypsys dispense RO 20-1724 100 uM final [A]
# 4,Reagent,3 uL,BD membrane potential dye
# 6,Compound,23 nL,Final concentration was 0.7nM to 22.9uM
# 8,Detector,EX 535 / EM 590 [B],Envision
# Footnotes: [A] The stock 2 mM RO 20-1724 PDE inhibitor was made in 10 % DMSO. Parental cell line received 10 uM forskolin + 100 uM RO. [B] Envsion settings: Bottom Excitation 535/20 nm top emission 590/20, gain of 150 and 5 flashes per well.
# Keywords: PDE, PDE-IV, cytotoxicity, flourescence, MLSMR, MLSCN, NIH Roadmap, qHTS, NCGC
# Sequence of 3',5'-cyclic-AMP phosphodiesterase 4B (Homo sapiens) (Q07343 whole entry, looked up): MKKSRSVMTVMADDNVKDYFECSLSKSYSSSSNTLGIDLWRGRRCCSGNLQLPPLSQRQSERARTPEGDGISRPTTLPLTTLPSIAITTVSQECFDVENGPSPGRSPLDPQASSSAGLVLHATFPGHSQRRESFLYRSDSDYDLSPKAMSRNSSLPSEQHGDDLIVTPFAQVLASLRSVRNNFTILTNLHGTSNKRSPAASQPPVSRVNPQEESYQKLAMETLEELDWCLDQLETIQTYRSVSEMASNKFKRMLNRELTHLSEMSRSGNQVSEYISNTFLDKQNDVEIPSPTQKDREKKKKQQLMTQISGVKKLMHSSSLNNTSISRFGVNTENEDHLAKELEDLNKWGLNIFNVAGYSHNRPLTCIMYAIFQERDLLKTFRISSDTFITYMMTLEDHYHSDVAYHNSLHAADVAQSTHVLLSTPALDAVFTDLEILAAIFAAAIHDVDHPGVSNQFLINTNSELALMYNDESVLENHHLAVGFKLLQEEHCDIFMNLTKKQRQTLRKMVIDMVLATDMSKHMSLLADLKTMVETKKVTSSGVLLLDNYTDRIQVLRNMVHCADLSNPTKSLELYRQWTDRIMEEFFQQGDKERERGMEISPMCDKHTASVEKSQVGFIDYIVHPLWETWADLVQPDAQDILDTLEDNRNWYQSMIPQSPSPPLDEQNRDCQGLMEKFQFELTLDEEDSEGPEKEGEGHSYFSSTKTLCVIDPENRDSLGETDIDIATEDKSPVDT
Compound,activation (PDE inhibition),Potency
c1ccc(CN2CCC3(CCNCC3)CC2)cc1,13%,–
O=C(c1ccco1)N1CCC[C@@]2(CCN(Cc3ccncc3)C2)C1,6.95%,–
CC(C)NC(=O)N1CCC2(CCNCC2)CC1,7.55%,–
CCC[C@@](C)(COC(N)=O)COC(=O)NC(C)C,–,inactive
O=C(c1ccco1)N1CCC2(CC1)CN(Cc1ccncc1)C2,-4.55%,–
COCC(=O)N1CCC2(CCCN(Cc3ccncc3)C2)CC1,5.96%,–
CC(C)CN1CCC2(CC1)CCN(C(=O)Oc1ccccc1)CC2,10%,–
COc1cc2c3cc1Oc1cc(ccc1O)C[C@@H]1c4c(cc(OC)c(O)c4Oc4cccc(c4)C[C@H]3N(C)CC2)CC[N+]1(C)C,5.89%,–
CN1CCC2(CC1)CCN(C(=O)Oc1ccccc1)CC2,8.09%,–
CC(C)CN1CCCC2(CCN(C(=O)c3ccncc3)CC2)C1,6.77%,–
NNCc1cccc(O)c1,-5.7%,–
C[C@H]1CC[C@@]2(NC1)O[C@@H]1C[C@H]3[C@@H]4CC=C5C[C@@H](O)CC[C@]5(C)[C@@H]4CC[C@]3(C)[C@@H]1[C@@H]2C,12.5%,–
CC(=O)OCC(=O)[C@@H]1CC[C@H]2[C@H]3CC[C@H]4C[C@@H](O)CC[C@]4(C)[C@@H]3C(=O)C[C@@]12C,2.78%,–
C[C@@]12CCC(=O)C=C1C=C[C@H]1[C@H]3CC[C@](O)(CCC(=O)O)[C@]3(C)CC[C@@H]12,-3.57%,–
c1ccc(N2CCC3(CCNCC3)CC2)nc1,29.4%,–
O=C(Oc1ccccc1)N1CCC2(CC1)CN(C(c1ccccc1)c1ccccc1)C2,18.8%,–
C[C@H]1CC[C@@]2(NC1)O[C@@H]1C[C@H]3[C@@H]4CC[C@@H]5C[C@@H](O)CC[C@@]5(C)[C@@H]4CC[C@]3(C)[C@@H]1[C@@H]2C,-3.94%,–
CC(C)(C)NC[C@H](O)c1cc(Cl)c(N)c(Cl)c1,27.6%,–
COC1=CC(=O)O[C@@H](/C=C\c2ccccc2)C1,2.3%,–
c1ccc(CN2CC[C@@]3(CCCNC3)C2)cc1,13.1%,–

Compound,activation (PDE inhibition),Potency
O=c1ccc2cc(O[C@H]3O[C@@H](CO)[C@@H](O)[C@@H](O)[C@@H]3O)c(O)cc2o1,1.17%,–
CC(C)CN1CC2(CCN(C(=O)Oc3ccccc3)CC2)C1,-3.52%,–
N#Cc1cccc(NC(=O)N2CC3(CCN(C(=O)Oc4ccccc4)CC3)C2)c1,4.05%,–
c1csc(CN2CC3(CCNCC3)C2)n1,-1.86%,–
O=C(Oc1ccccc1)N1CCC[C@@]2(CCN(C(c3ccccc3)c3ccccc3)C2)C1,23.7%,–
O=C(Oc1ccccc1)N1CCC2(CC1)CN(Cc1ccncc1)C2,-7.26%,–
CN1CCc2cc3c(cc2[C@@H]1[C@@H]1OC(=O)c2c1ccc1c2OCO1)OCO3,–,inactive
CCN1C[C@@]2(COC)[C@H]3[C@@H](OC)[C@H]4C1[C@@]3([C@H](OC)C[C@@H]2O)[C@H]1C[C@@]2(O)[C@@H](OC(=O)c3ccccc3)[C@@H]1[C@@]4(OC(C)=O)[C@H](O)[C@@H]2OC,3.27%,–
C[N+]1([O-])[C@@H]2CC[C@H]1CC(OC(=O)[C@@H](CO)c1ccccc1)C2 (stereo not given in full),-8.05%,–
C=C1[C@@H]2CC[C@H]3[C@@]4(C)C[C@@H](O[C@@H]5O[C@H](CO)[C@H](OS(=O)(=O)O)[C@@H](OS(=O)(=O)O)[C@@H]5OC(=O)CC(C)C)C[C@@H](C(=O)O)[C@H]4CC[C@@]3(C2)[C@H]1O,24.2%,–
CS(=O)(=O)N1CCC2(CC1)CN(Cc1ccncc1)C2,-3.44%,–
c1cc(N2CCCC3(CCNCC3)C2)ccn1,15.4%,–
N#Cc1ccc(CN2CCCC3(CCN(C(=O)Oc4ccccc4)CC3)C2)cc1,16.1%,–
CN1[C@@H]2CC[C@H]1CC(O)C2 (stereo not given in full),-2.58%,–
CC(C)NC(=O)N1CCC2(CC1)CCN(C(=O)Oc1ccccc1)CC2,6.5%,–
CC[C@H](CO)NC(=O)[C@H]1C=C2c3cccc4[nH]cc(c34)C[C@@H]2N(C)C1,-3.17%,–
CCc1c(C(=O)OC)ncc2[nH]c3cc(OC)c(OC)cc3c12,19.7%,–
C[C@H]1C(=O)O[C@@H]2CCN3CC=C(COC(=O)[C@@](C)(O)[C@@]1(C)O)[C@H]23,2.41%,–
CC(C)NC(=O)N1CCCC2(CCN(C(=O)Oc3ccccc3)CC2)C1,-2.7%,–
O=C(c1ccncc1)N1CCC[C@@]2(CCN(Cc3nccs3)C2)C1,9.01%,–

# Source: PubChem BioAssay (NCATS)
